Assay outcomes as filed in PubChem.
MCF10A rerep: A quantitative high throughput screen for small molecules that induce DNA re-replication in MCF 10a normal breast cells | AID 624296, 2012 | Potency, µM (titrated, usually from 46.1 µM), without a hit: at the top dose activity, positive = re-replication, actives largely listed as activators | MCF 10A DNA re-replication, Hoechst nuclear intensity, 48 h | hit rate 2.9% among 350,000; also: potency is read from the fitted curve at half-maximal effect; % of control where 0% means no effect; nearly all actives have a fitted effect of over 50% in size
PINK1 modulator: A Quantitative High throughput Screen to Identify Chemical Modulators of PINK1 Expression; AID 624263, 2012; hit rate 0.2% among 410,000; Potency, µM (doses to about 76.6 µM), without a hit: at the highest dose activation (PINK1 increase), hits mostly activators; PINK1 immunofluorescence, high-content cytometry, 24 h; active = well fitted activation curve with a large enough effect; inconclusive = small, poorly fitted or top-dose-only effect; cell line not stated here; also: potency is read from the fitted curve at half-maximal effect; % of control where 0% means no effect; nearly all actives have a fitted effect of over 65% in size
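PINK1 protein level read as immunofluorescence by microplate cytometer in a fixed, stained stable cell line after 24 h exposure to five compound concentrations, with CCCP as control.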
ATXN2 expr inh: Primary qHTS for Inhibitors of ATXN expression; HEK-293 ATXN2-luciferase reporter, luminescence, 24 h; Potency, µM (doses to about 57 µM), without a hit: at the highest dose activity change, negative = inhibition, actives largely listed as inhibitors; hit rate 0.72% among 360,000; AID 1745845, 2022; also: potency is read from the fitted curve at half-maximal effect; % is scaled to controls: 0 for no effect and ±100 for the full control effect; nearly all actives have a fitted effect of over 55% in size
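qHTS (up to 57 uM final) was run with 24 h compound exposure of reporter cells at 37 °C. Each well was multiplexed: SteadyGlo luminescence measured ATXN2-luciferase expression after a fluorogenic Gly-Phe-AFC viability readout (25 uM final).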
ATXN viability: Viability Counterscreen for Primary qHTS for Inhibitors of ATXN expression; hit rate 0.49% among 400,000; Potency, µM (doses to about 56.7 µM), usual class: cytotoxic; S2 cells (HEK-293 line with an ATXN2-luciferase reporter) viability, CellTiter-Fluor protease fluorescence, 24 h; AID 651635, 2014; also: potency is read from the fitted curve at half-maximal effect; nearly all actives have a fitted effect of over 40% in size
IL1B secr inh: qHTS for Inhibitors of Inflammasome Signaling: IL-1-beta AlphaLISA Primary Screen. THP-1 LPS/ATP IL-1B secretion, AlphaLISA, 16 h; stronger effect = lower value. activity change, % at 57.5 µM. hit rate 4.7% among 360,000; in the data active = activity change below about -50%; inconclusive = mostly about -30% to -49%; also: % is scaled to controls: 0 for no effect and ±100 for the full control effect
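THP-1 cells pretreated 1 hr with compounds (up to 57.5 uM final), then stimulated with LPS (250 ng/mL final) plus ATP (1.25 mM final); secreted IL-1B measured by AlphaLISA after 16 hr, decreased signal indicating inhibition.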
SW480 rereplic: A quantitative high throughput screen for small molecules that induce DNA re-replication in SW480 colon adenocarcinoma cells; hit rate 1.8% among 340,000; AID 624297, 2012; Potency, µM (titrated, usually from 46.1 µM), without a hit: at the top dose re-replication activation, hits mostly activators; SW480 DNA re-replication, Hoechst DNA content imaging, 48 h; also: potency is read from the fitted curve at half-maximal effect; % of control where 0% means no effect; nearly all actives have a fitted effect of over 55% in size
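First, 250 cells per well were seeded. Next, compound or vehicle (23 nL) was pinned in, plates sat 48 hr at 37 C. Finally Hoechst was added for 40 min before fluorescence scanning.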
An asterisk follows results filed as active; i = inactive; u = inconclusive; x = no result given; ! = a repeat was not active; [ ] = remark or other dose. Only some compounds are listed: those with a hit (about 7.1% of all), similar ones and a draw of the others. Unless noted, calls follow the shape of the dose curve; as a rule, active = well fitted curve in the direction sought with a large enough effect; inconclusive = small, poorly fitted or top-dose-only effect, or another doubt; inactive = no such curve, though single readings can be large; an effect the other way counts as inactive or inconclusive.

SMILES	MCF10A rerep	PINK1 modulator	ATXN2 expr inh	ATXN viability	IL1B secr inh	SW480 rereplic
Cc1cc(/C=C2\C(=N)N3N=C(c4ccco4)SC3=NC2=O)c(C)n1Cc1ccccc1	21µM*	1%	1%	x	x	-1%
c1ccc2sc(Sc3ncnc4sccc34)nc2c1	21µM*	13%	7%	i	-79*	u
CC(NC(=S)Nc1cccc(C(F)(F)F)c1)C(C)(C)C (centres undefined)	3%	u	-17%[11.3 µM]	u	-81*	u
COCc1cc(CN2CCCC(C(=O)c3cccc(C(F)(F)F)c3)C2)ccc1OC (centres undefined)	8%	u	2%	i	-8	-4%
Brc1ccc2nc(-c3cccs3)c(NCC3CCCO3)n2c1 (centres undefined)	21µM*	-1%	17%	x	34	46%
Cc1cnc(SCc2ccccn2)nc1C1CCCN(C(=O)c2cc3ccccc3oc2=O)C1 (centres undefined)	x	0%	x	i	x	x
O=C(/C=C\N1CCOCC1)c1ccc(Br)cc1	5.8µM*	-1%	3%	i	-8	2%
COc1cccc(/C=C2\CCc3ccccc3C2=O)c1	-2%	-1%	x	u	-6	0%
COc1cccc(-c2nnc(SCC(=O)N(C)C3CCCCC3)o2)c1	x	2%	-6%	i	x	x
O=C(Cc1coc2cc3c(cc12)CCC3)NC1CCCCCCC1	7%	8%	13%	i	0	5%
Cc1ccccc1-c1nc(C(N)=O)c2c(n1)n(-c1ccc3c(c1)OCO3)c(=O)n2C	x	1%	-8%	i	x	x
O=c1[nH]c(/C=C/c2cccc3ccccc23)nc2ccccc12	u	25%	-23%	x	23	u
O=C(COc1ccccc1Br)NC(=O)NC1CCCC1	-15%	6%	49%	i	-16	15µM*
Cc1cccc(N(C)S(=O)(=O)c2nnc(NC(=O)C(C)Oc3ccccc3)s2)c1 (centres undefined)	x	0%	x	x	x	x
COc1ccc(CCNC(=O)c2cc3c(=O)n4ccccc4nc3n(CC3CCCO3)c2=N)cc1 (centres undefined)	u	0%	-11%	i	-10	-35%
COc1cc(OC)c2c(-c3ccccc3)cc(=O)oc2c1C(CC(=O)N1CCCC1)c1ccc2c(c1)OCO2 (centres undefined)	u	4%	u	u	u	-5%
C/C(=N\NC(=O)c1nnn(-c2nonc2N)c1-c1ccccc1)c1cccnc1	-1%	0%	12%	i	24	-8%
CN(Cc1ccc2c(c1)CN(C(=O)c1cccc(N(C)C)c1)CCO2)Cc1cc(C2CC2)n[nH]1	x	-1%	x	u	x	x
c1ccc(N(c2ccccc2)c2nc(N3CCCC3)nc(-n3ccnc3)n2)cc1	3.7µM*	0%[38.3 µM]	-25%	u	-9	u
O=C(NCc1ccccn1)C1CCN(S(=O)(=O)N2CCC3(CC2)OCCO3)CC1	u	0%	4%	i	1	12µM*!
O=C1C(Cl)=C(Nc2ccccc2)C(=O)c2ccccc21	4.1µM*	-2%	u	28µM*	-107*	u
Cc1c(C(=O)Nc2nc(-c3ccccn3)cs2)oc2ccccc12	23µM*	6%	-30%	i	181	17%
Cc1cc(NC(=O)CSc2nc3c(sc4ccccc43)c(=O)n2CCc2ccccc2)n[nH]1	11%	-1%[38.3 µM]	-22%	i	15	2%
Nc1ncccc1OCc1cccc(C(F)(F)F)c1	-10%	0%	2%	i	-51*	7%
COc1ccccc1CNS(=O)(=O)c1cc(Br)cc2c1N(C(=O)C1CC1)CC2	x	1%	-2%	i	x	x
SMILES	MCF10A rerep	PINK1 modulator	ATXN2 expr inh	ATXN viability	IL1B secr inh	SW480 rereplic
COc1ccc(NC(=O)COC(=O)Cn2cnc3ccccc32)cc1	-6%	1%	-8%	i	0	0%
CC(C)(C)Nc1c2ccccc2nc2ccccc12	15µM*	5%	-10%	i	-92*	23µM*
O=C(CN1CCC(n2nnc3cc(C(F)(F)F)ccc32)CC1)Nc1ccc2c(c1)CCC2	16%	-2%	-22%	i	-50*	-1%
COCCn1c(SCC(=O)NC2CCCC2)nnc1C(C)C	1%	5%	-2%	i	3	26%
COc1ccccc1-c1cc(C(F)(F)F)nc(S(=O)(=O)CCCC(=O)Nc2cc(Br)ccc2O)n1	x	-1%	53%	i	x	x
O=C(CC1SC(=Nc2ccccc2)N(CCc2c[nH]c3ccccc23)C1=O)Nc1ccccc1F (centres undefined)	u	-2%	-30%	i	-80*	2%
Cc1ccccc1NC(=O)c1sc2nc(-c3ccncc3)ccc2c1N	x	4%	20µM*	i	x	x
CC1(C(=O)NCc2cccc3ccccc23)CCN1C(=O)C1(c2ccccc2)CCCC1 (centres undefined)	x	u	-18%	i	-52*	x
N#Cc1c(NC(=O)COC(=O)C2CC3C=CC2C3)oc(-c2ccccc2)c1-c1ccccc1 (centres undefined)	18µM*	3%	-18%	i	-28	-40%
CCc1c(C)c(C#N)c2nc3ccccc3n2c1NCCOC	u	-2%	-15%	i	-6	u
CCN1CCN(CCCNC(=O)c2cc3c(s2)-c2c(C)cccc2OC3)CC1	x	1%	-17%	i	x	x
CCOc1ccc2nc(NC(=O)c3ccccn3)sc2c1	u	7%	25µM*	u	-98*	u
Cc1cc(NC(=O)CSc2nnc(COc3cccc(C)c3C)n2Cc2ccco2)no1	0%	u	-8%	i	-20	-13%
O=C(Nc1nnc(-c2ccccc2)o1)c1ccc(Cl)cc1	u	-1%	20µM*	x	51	22%
CC(C)(C)c1ccc(C(O)c2ncc(-c3ccccc3)[nH]2)cc1 (centres undefined)	x	8%	13%	i	-24	x
CCOC(=O)c1cc(-c2ccc(C)cc2)n(CCC(=O)Nc2nc3c(C)cccc3s2)c1C	x	3%	-13%	i	x	x
